Assay results as given in paper PMC7862700, “An all-to-all approach to the identification of sequence-specific readers for epigenetic DNA modifications on cytosine”.

Tests used:
Assay in all cases: DAPPL (digital affinity profiling via proximity ligation, sequencing); 10 mM Tris-HCl pH 7.5, 50 mM NaCl, 1 mM DTT, 4% glycerol, room temperature, 30 min; GST-TFs on glutathione beads, 16-mer random dsDNA library, 0.1% formaldehyde crosslink after washing; high values mean tight binding
FLI1 = biological target: T1, FLI1 (Homo sapiens, UniProt Q01543 1-452); conditions: protein: recombinant; tags: N-terminal GST; dsDNA, one strand shown
T1 sequence: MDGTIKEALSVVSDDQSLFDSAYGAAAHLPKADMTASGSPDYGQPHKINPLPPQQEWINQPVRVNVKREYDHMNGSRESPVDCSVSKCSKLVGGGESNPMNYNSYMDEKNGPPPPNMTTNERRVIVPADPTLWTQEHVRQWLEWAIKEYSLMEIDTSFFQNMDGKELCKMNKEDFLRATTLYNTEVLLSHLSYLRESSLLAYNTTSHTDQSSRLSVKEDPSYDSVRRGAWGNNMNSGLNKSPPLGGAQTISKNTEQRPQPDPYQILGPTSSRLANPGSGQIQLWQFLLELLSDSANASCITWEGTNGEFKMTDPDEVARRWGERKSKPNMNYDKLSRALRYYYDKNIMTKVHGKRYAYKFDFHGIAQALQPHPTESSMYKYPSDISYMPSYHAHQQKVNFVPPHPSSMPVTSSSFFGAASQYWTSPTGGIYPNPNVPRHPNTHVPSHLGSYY
Procedure, shortened: (§1)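 GST fusions of human transcription factors were expressed in yeast and captured with glutathione beads. Once given DNA barcodes and pooled alongside a tag-only sample, they were incubated for 30 min at room temperature with 200 nmole of a random double-stranded 16-mer DNA library in Tris/NaCl/DTT/glycerol buffer, then washed, crosslinked (0.1% formaldehyde), proximity-ligated, PCR-amplified and sequenced on an Illumina NextSeq500. The binding signal of each hexamer is its read frequency for a factor divided by its frequency for the tag-only sample.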

ELK1 = biological target: T2, ELK1 (Homo sapiens, UniProt P19419 1-428); conditions: protein: recombinant; tags: N-terminal GST; dsDNA, one strand shown
T2 sequence: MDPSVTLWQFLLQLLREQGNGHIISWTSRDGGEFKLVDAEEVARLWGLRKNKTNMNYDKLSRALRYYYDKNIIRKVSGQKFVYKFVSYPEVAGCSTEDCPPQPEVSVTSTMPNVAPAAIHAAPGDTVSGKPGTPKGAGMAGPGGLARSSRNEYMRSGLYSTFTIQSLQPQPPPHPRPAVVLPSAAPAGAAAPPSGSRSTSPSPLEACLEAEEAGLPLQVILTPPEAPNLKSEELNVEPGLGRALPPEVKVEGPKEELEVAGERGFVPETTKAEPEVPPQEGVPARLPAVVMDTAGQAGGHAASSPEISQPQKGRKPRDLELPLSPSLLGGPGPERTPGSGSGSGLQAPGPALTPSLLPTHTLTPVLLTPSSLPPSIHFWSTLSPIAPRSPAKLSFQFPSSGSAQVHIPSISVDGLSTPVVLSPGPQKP
Procedure, shortened: as §1

GABPA = biological target: T3, GABPA (Homo sapiens, UniProt Q06546 1-454); conditions: protein: recombinant; tags: N-terminal GST; dsDNA, one strand shown
T3 sequence: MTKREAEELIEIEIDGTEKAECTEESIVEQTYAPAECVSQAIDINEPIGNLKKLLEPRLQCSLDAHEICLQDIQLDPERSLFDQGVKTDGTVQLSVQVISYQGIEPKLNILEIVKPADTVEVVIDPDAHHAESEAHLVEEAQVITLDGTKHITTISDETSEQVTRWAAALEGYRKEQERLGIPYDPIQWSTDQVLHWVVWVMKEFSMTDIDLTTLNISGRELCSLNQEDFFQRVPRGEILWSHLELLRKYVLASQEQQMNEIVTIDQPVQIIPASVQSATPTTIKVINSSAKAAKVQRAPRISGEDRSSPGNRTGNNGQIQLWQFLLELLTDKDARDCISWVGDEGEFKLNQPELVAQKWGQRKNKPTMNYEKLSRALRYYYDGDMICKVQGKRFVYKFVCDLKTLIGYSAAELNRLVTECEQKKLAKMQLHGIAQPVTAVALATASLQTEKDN
Procedure, shortened: as §1

ERG = biological target: T4, ERG (Homo sapiens, UniProt P11308 1-479); conditions: protein: recombinant; tags: N-terminal GST; dsDNA, one strand shown
T4 sequence: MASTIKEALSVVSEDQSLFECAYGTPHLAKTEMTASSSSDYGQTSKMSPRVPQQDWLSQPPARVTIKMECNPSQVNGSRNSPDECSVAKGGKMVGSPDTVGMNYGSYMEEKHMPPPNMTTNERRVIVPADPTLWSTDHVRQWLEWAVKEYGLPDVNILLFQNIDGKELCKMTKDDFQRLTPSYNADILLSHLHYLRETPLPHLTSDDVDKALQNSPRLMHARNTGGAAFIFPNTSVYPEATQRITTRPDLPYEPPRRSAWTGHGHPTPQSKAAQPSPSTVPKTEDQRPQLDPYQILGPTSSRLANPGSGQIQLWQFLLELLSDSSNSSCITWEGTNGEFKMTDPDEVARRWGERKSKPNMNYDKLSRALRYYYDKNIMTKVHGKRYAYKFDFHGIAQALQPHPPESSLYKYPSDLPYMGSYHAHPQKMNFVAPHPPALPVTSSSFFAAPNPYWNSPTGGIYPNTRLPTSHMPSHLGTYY
Procedure, shortened: as §1

ELF1 = ELF1 (Homo sapiens, UniProt P32519 1-619); conditions: protein: recombinant; tags: N-terminal GST; dsDNA, one strand shown
Sequence of ELF1 (P32519 whole entry): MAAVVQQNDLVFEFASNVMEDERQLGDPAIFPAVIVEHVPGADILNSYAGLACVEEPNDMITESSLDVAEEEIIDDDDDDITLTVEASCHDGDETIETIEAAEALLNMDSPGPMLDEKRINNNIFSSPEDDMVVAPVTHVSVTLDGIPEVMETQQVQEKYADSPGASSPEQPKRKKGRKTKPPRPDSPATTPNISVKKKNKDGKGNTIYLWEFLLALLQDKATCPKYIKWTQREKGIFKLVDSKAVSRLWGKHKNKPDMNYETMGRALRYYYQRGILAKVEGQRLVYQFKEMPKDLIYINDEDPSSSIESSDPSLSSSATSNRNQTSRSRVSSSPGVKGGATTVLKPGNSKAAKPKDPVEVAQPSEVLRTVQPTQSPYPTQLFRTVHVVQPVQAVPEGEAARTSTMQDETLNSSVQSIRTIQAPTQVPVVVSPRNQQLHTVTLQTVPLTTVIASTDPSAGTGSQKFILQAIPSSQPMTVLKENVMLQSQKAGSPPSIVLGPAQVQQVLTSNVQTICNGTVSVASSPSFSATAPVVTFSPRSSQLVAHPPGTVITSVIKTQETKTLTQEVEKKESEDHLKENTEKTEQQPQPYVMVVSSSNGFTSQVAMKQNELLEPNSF
Procedure, shortened: as §1

EHF = biological target: T5, EHF (Homo sapiens, UniProt Q9NZC4 1-300); conditions: protein: recombinant; tags: N-terminal GST; dsDNA, one strand shown
T5 sequence: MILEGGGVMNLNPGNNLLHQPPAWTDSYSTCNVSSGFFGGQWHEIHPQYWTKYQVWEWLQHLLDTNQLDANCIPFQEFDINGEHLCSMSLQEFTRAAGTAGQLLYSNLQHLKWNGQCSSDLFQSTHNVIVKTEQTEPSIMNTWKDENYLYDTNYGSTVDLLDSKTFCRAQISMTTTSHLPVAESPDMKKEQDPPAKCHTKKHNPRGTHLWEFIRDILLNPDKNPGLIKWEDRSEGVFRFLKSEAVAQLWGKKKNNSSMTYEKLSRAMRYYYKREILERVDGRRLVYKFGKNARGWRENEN
Procedure, shortened: as §1

SPI1 = SPI1 (Homo sapiens, UniProt P17947 1-270); conditions: protein: recombinant; tags: N-terminal GST; dsDNA, one strand shown
Procedure, shortened: as §1

SPIB = SPIB (Homo sapiens, UniProt Q01892 1-262); conditions: protein: recombinant; tags: N-terminal GST; dsDNA, one strand shown
Sequence of SPIB (Q01892 whole entry): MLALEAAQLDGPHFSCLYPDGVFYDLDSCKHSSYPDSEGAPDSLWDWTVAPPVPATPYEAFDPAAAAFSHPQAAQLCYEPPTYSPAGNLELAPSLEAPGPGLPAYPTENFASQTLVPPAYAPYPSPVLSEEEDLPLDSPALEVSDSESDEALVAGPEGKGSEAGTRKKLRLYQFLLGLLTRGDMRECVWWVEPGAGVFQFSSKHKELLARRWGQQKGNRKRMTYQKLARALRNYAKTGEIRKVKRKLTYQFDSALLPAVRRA
Procedure, shortened: as §1

ELK3 = biological target: T6, ELK3 (Homo sapiens, UniProt P41970 1-407); conditions: protein: recombinant; tags: N-terminal GST; dsDNA, one strand shown
T6 sequence: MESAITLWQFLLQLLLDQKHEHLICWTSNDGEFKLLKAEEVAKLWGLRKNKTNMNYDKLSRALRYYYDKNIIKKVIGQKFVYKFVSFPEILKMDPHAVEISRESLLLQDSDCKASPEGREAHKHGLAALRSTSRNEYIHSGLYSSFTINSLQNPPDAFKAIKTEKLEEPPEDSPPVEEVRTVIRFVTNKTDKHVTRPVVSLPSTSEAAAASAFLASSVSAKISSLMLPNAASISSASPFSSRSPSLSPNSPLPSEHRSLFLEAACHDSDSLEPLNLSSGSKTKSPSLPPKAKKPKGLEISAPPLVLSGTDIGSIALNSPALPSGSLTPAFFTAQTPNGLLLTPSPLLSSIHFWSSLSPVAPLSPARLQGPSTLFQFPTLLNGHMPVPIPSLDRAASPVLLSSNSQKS
Procedure, shortened: as §1

FEV = biological target: T7, FEV (Homo sapiens, UniProt Q99581 1-238); conditions: protein: recombinant; tags: N-terminal GST; dsDNA, one strand shown
T7 sequence: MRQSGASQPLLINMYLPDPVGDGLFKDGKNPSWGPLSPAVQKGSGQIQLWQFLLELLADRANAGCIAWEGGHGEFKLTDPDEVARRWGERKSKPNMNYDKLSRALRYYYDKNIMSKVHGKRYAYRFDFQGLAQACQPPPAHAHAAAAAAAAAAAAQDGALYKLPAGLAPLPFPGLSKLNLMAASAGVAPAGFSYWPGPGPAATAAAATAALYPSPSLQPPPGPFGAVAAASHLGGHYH
Procedure, shortened: as §1

ETV5 = ETV5 (Homo sapiens, UniProt P41161 1-510); conditions: protein: recombinant; tags: N-terminal GST; dsDNA, one strand shown
Sequence of ETV5 (P41161 whole entry): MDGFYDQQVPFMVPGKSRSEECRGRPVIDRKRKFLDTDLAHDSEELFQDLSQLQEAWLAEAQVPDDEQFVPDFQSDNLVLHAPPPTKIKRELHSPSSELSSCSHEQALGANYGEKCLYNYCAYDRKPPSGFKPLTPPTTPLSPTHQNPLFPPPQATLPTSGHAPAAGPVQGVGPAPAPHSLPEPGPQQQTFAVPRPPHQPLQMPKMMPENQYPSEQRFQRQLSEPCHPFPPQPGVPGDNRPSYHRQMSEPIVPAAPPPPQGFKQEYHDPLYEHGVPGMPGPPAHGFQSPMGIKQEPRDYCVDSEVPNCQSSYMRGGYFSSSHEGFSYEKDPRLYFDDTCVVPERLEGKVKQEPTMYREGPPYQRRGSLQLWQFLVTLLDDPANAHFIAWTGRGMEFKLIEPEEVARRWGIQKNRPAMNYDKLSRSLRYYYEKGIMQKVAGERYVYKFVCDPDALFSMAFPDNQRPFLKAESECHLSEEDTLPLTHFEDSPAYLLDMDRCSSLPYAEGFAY
Procedure, shortened: as §1

HSF1 = HSF1 (Homo sapiens, UniProt Q00613 1-529); conditions: protein: recombinant; tags: N-terminal GST; chain copies: 3; dsDNA, one strand shown
Sequence of HSF1 (Q00613 whole entry): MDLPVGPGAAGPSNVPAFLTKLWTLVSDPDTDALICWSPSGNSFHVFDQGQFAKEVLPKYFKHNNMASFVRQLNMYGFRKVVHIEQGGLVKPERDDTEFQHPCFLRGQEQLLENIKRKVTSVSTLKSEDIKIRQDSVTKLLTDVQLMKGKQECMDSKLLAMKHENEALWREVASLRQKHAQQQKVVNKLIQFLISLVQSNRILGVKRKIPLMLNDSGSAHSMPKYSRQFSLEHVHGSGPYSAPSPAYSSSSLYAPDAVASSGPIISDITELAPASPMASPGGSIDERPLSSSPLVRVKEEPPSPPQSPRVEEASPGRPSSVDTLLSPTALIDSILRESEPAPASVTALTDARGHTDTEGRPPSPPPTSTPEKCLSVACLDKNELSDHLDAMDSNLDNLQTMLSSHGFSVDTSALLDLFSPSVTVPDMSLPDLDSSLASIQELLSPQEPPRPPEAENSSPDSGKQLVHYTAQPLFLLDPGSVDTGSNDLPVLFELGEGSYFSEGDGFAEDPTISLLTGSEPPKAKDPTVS
Procedure, shortened: as §1

SPIC = biological target: T8, SPIC (Homo sapiens, UniProt Q8N5J4 1-248); conditions: protein: recombinant; tags: N-terminal GST; dsDNA, one strand shown
T8 sequence: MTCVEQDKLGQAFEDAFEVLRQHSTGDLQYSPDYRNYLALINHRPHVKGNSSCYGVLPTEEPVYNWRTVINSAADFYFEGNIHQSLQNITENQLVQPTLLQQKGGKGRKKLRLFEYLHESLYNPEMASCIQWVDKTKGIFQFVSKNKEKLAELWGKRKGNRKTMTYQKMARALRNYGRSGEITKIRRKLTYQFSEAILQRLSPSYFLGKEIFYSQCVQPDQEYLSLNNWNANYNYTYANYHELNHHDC
Procedure, shortened: as §1

ELF4 = ELF4 (Homo sapiens, UniProt Q99607 1-663); conditions: protein: recombinant; tags: N-terminal GST; dsDNA, one strand shown
Sequence of ELF4 (Q99607 whole entry): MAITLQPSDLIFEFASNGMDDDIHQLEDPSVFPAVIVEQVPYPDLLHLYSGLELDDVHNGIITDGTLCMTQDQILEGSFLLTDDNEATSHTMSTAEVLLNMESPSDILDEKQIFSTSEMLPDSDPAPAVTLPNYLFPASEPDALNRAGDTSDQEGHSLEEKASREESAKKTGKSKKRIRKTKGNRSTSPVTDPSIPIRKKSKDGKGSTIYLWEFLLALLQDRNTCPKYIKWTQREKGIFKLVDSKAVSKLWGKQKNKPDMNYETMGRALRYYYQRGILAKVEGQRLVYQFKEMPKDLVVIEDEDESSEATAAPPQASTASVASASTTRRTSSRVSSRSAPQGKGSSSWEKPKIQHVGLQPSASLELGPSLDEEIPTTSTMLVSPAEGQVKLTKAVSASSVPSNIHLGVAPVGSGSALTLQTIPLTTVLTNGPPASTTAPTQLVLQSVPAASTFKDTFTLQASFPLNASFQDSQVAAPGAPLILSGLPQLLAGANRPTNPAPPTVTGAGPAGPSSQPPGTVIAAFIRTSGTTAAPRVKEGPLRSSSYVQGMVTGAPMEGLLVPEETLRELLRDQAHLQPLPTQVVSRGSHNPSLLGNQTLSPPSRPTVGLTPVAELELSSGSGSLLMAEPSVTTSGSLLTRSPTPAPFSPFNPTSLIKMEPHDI
Procedure, shortened: as §1

ELK4 = biological target: T9, ELK4 (Homo sapiens, UniProt P28324-2 1-405); conditions: protein: recombinant; tags: N-terminal GST; dsDNA, one strand shown
T9 sequence: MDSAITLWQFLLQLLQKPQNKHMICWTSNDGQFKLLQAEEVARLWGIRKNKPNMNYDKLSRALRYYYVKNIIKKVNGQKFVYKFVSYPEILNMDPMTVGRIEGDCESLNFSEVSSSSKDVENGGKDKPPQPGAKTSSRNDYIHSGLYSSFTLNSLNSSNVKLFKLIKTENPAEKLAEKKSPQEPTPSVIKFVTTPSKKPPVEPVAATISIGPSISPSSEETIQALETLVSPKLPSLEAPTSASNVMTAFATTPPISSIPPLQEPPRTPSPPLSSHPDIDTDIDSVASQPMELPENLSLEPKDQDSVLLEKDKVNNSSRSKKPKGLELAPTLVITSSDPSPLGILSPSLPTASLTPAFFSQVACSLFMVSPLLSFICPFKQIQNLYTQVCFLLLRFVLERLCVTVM
Procedure, shortened: as §1

ETV2 = biological target: T10, ETV2 (Homo sapiens, UniProt O00321 1-342); conditions: protein: recombinant; tags: N-terminal GST; dsDNA, one strand shown
T10 sequence: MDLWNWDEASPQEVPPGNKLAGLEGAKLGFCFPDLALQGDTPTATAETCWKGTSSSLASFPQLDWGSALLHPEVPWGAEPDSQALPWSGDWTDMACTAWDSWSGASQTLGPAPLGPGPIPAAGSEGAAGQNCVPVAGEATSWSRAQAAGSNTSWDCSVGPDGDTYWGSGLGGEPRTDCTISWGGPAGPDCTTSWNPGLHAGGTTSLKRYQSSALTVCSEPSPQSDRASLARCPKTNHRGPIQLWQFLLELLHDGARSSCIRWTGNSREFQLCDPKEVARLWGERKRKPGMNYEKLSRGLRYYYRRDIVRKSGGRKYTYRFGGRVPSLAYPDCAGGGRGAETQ
Procedure, shortened: as §1

ELF3 = biological target: T11, ELF3 (Homo sapiens, UniProt P78545 1-371); conditions: protein: recombinant; tags: N-terminal GST; dsDNA, one strand shown
T11 sequence: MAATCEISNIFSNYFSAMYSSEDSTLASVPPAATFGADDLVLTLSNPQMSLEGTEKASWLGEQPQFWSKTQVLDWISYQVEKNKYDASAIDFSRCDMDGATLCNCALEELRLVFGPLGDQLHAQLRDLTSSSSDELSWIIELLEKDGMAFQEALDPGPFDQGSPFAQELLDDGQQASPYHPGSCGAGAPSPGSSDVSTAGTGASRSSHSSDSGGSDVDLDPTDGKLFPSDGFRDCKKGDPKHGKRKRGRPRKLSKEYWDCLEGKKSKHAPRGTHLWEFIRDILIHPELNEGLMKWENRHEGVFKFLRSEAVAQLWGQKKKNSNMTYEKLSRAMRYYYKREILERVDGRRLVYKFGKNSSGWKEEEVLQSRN
Procedure, shortened: as §1

CRX = CRX (Homo sapiens, UniProt O43186 1-299); conditions: protein: recombinant; tags: N-terminal GST; dsDNA, one strand shown
Sequence of CRX (O43186 whole entry): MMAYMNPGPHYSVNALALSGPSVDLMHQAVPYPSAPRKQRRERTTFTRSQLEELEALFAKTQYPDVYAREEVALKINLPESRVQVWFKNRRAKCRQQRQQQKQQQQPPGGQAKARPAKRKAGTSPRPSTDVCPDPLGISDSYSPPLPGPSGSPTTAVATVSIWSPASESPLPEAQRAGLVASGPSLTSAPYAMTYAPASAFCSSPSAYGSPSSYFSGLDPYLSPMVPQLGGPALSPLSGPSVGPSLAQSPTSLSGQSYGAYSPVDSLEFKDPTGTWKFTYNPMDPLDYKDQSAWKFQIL
Procedure, shortened: as §1

ETV1 = ETV1 (Homo sapiens, UniProt P50549 1-477); conditions: protein: recombinant; tags: N-terminal GST; dsDNA, one strand shown
Sequence of ETV1 (P50549 whole entry): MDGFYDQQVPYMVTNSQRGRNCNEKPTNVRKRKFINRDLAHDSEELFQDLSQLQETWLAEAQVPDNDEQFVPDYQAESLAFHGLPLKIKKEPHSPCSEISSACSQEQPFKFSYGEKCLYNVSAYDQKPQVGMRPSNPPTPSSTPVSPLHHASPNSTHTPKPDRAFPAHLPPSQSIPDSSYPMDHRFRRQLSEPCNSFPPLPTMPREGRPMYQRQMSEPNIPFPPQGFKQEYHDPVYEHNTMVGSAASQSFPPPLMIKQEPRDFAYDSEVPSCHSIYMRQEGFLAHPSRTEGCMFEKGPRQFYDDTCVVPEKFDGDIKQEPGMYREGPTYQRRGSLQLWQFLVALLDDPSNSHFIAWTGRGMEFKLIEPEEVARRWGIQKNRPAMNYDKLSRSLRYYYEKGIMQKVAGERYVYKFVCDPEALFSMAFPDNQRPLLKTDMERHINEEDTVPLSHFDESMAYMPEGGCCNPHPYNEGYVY
Procedure, shortened: as §1

With AAATGC the binding signal (FLI1) was 1.17 fold enrichment (6-mer frequency, TF over GST control), the binding signal (ELK1) was 1.29 fold enrichment (6-mer frequency, TF over GST control) and the binding signal (GABPA) was 1.25 fold enrichment (6-mer frequency, TF over GST control). The binding signal (ERG) was 1.3 fold enrichment (6-mer frequency, TF over GST control), the binding signal (ELF1) was 1.25 fold enrichment (6-mer frequency, TF over GST control) and the binding signal (EHF) was 1.25 fold enrichment (6-mer frequency, TF over GST control). The binding signal (SPI1) was 1.48 fold enrichment (6-mer frequency, TF over GST control), the binding signal (SPIB) was 1.18 fold enrichment (6-mer frequency, TF over GST control) and the binding signal (ELK3) was 1.18 fold enrichment (6-mer frequency, TF over GST control). The binding signal (FEV) was 1.35 fold enrichment (6-mer frequency, TF over GST control), the binding signal (ETV5) was 1.34 fold enrichment (6-mer frequency, TF over GST control) and the binding signal (HSF1) was 1.09 fold enrichment (6-mer frequency, TF over GST control). For the same sequence, the binding signal (SPIC) was 1.13 fold enrichment (6-mer frequency, TF over GST control), the binding signal (ELF4) was 1.23 fold enrichment (6-mer frequency, TF over GST control) and the binding signal (ELK4) was 1.37 fold enrichment (6-mer frequency, TF over GST control). The binding signal (ETV2) was 1.23 fold enrichment (6-mer frequency, TF over GST control), the binding signal (ELF3) was 1.35 fold enrichment (6-mer frequency, TF over GST control) and the binding signal (CRX) was 1.19 fold enrichment (6-mer frequency, TF over GST control). The binding signal (ETV1) was 1.26 fold enrichment (6-mer frequency, TF over GST control).
